Hits are enriched below; roughly 9.9% of the tested compounds scored in any of these assays.
KB-3-1 cytotox: KB-3-1 parental cell cytotoxicity | KB-3-1 viability, CellTiter-Glo ATP luminescence, 72 h | Potency, µM (doses to about 46.1 µM), usual class: cytotoxic | 1.4% of 400,000 active; note: potency is the fitted concentration of half-maximal effect; % is set by controls: 0 for no effect and ±100 for the full control effect; nearly all actives have a fitted effect of over 60% in size
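Luminescent ATP read-out (CellTiter-Glo) measures survival of drug-naive KB-3-1 cells after 72 h compound exposure at 37 °C. Titration series was screened from lowest to highest concentration, with DMSO vehicle plates as background controls.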
IL1B secr inh: blocks inflammasome-driven IL-1 beta release; THP-1 LPS/ATP IL-1B secretion, AlphaLISA, 16 h; active compounds read low; activity change, % at 57.5 µM; 4.7% of 360,000 active; AID 743279; in the data active = activity change below about -50%; inconclusive = mostly about -30% to -49%; note: % is set by controls: 0 for no effect and ±100 for the full control effect
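Secreted IL-1B measured by AlphaLISA bead assay after 16 h compound exposure of THP-1 cells; compounds (final up to 57.5 uM) added 1 h before LPS (250 ng/mL) and ATP (1.25 mM) stimulation; lower signal means less secretion.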
MCF10A rereplic: DNA re-replication induction in MCF 10a cells; MCF 10A DNA re-replication, Hoechst nuclear intensity, 48 h; Potency, µM (series often up to 46.1 µM), without a hit: at the top dose activity, positive = re-replication, actives largely listed as activators; 2.9% of 350,000 active; AID 624296; note: potency is the fitted concentration of half-maximal effect; % of control where 0% means no effect; nearly all actives have a fitted effect of over 50% in size
SW480 rerep: induces DNA re-replication in SW480 colon adenocarcinoma cells; SW480 DNA re-replication, Hoechst DNA content imaging, 48 h; Potency, µM (titrated, usually from 46.1 µM), inactives show at the highest dose re-replication activation, actives largely listed as activators; 1.8% of 340,000 active; AID 624297; note: potency is the fitted concentration of half-maximal effect; % of control where 0% means no effect; nearly all actives have a fitted effect of over 55% in size
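Cells (250 per well) received 23 nL compound or DMSO by pin tool and were kept 48 hr at 37 C, 5% CO2. Nuclei were then stained with Hoechst for 40 min and scanned for DNA content.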
KB-V1 cytotox: KB-V1 MDR subline cytotoxicity; KB-V1 MDR cells viability, CellTiter-Glo, 72 h; AID 1347076; Potency, µM (titrated, usually from 46.1 µM), actives largely listed as cytotoxic; 3.4% of 400,000 active; note: potency is the fitted concentration of half-maximal effect; % is set by controls: 0 for no effect and ±100 for the full control effect; nearly all actives have a fitted effect of over 60% in size
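Readout: CellTiter-Glo luminescence, 10 min after addition. Cells: KB-V1 MDR subline, 72 h at 37 degrees C with compound. Analysis: corrected, normalized data fitted to concentration-effect curves.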
The depositor's hits bear a star; i = inactive; u = inconclusive; x = not tested or not shown; [ ] = remark or other dose. Unless noted, calls come from the whole dose curve; as a rule, active = well fitted curve in the direction sought with a large enough effect; inconclusive = small, poorly fitted or top-dose-only effect, or another doubt; inactive = no such curve, though single readings can be large; an effect the other way counts as inactive or inconclusive.

SMILES	KB-3-1 cytotox	IL1B secr inh	MCF10A rereplic	SW480 rerep	KB-V1 cytotox
CC1CC(C)CN(S(=O)(=O)N2CCC(C(=O)NCCc3ccccc3)CC2)C1 (stereo unspecified)	i	17	-1%	-2%	u
COc1ccc(CC(=O)NNC(=O)c2cnccn2)cc1	i	17	3%	-121%	i
O=C(Nc1cc(Br)c(O)c(Br)c1)c1cccc(NC(=O)c2ccco2)c1	i	2	0.73µM*	-27%	i
COc1ccc2[nH]c(O)c(N=O)c2c1	i	-26	-9%	1%	i
COc1ccc(-n2c(-c3ccc(Br)cc3)c[n+]3c2CCC3)cc1	4.1µM*	-67*	u	2%	i
CN(Cc1ccccc1)C(=O)[C@@H]1CCCN1C(=O)[C@@H]1CCCN1C(=O)c1cccc(Cl)c1	u	-17	x	x	i
CCC(C)C(=O)Nc1nc(C)c(-c2csc(Nc3ccc(Cl)cc3)n2)s1 (stereo unspecified)	6.5µM*	-1	u	9%	i
CC(C)C(N)c1csc(Nc2ccc(C(=O)c3ccccc3)cc2)n1 (stereo unspecified)	i	-60*	x	x	i
O=C(C#Cc1ccccc1)Nc1ccc(F)cc1	u	-97*	0%	u	i
Cc1cccc(C2c3[nH]c4ccccc4c3CCN2C(=O)c2noc3c2CCCC3)n1 (stereo unspecified)	u	-54*	29%	-10%	i
CCCc1nc2ccccc2c(=O)n1/N=C/c1c(C)[nH]n(-c2ccc(C)cc2)c1=O	8.2µM*	44	11%	u	16µM*
C/C(=N/NS(=O)(=O)c1ccccc1)c1ccc(NC(=O)C2CC2)cc1	i	-6	-8%	-1%	i
O=C(N/N=C/c1ccc[nH]1)c1c[nH]c2ccccc12	i	27	11%	7.3µM*	i
CCOc1ccccc1NC(=O)c1ccc2c(c1)CCN2S(C)(=O)=O	i	x	x	x	i
CC(=O)c1sc(NC(=O)CCS(=O)(=O)c2ccccc2)nc1C	u	-23	2.9µM*	4.6µM*	i
COc1cccc2cc(C(=O)C3=C(O)C(=O)N(c4cc(C)on4)C3c3cccs3)oc12 (stereo unspecified)	i	16	-16%	-17%	u
CCOc1ccc(C(NC(C)=O)c2cc(Cl)c3cccnc3c2O)cc1 (stereo unspecified)	i	x	x	x	i
Cc1ccc(N2CCN(C(=O)CCc3c(C)nc4ncnn4c3C)CC2)c(C)c1	i	x	x	x	u
COc1ccc(-c2onc3ccc(C(=O)/C=C/N(C)C)cc23)cc1	u	-3	18µM*	16µM*	u
Cn1c(-c2ccccc2)cc2ccccc21	i	2	-17%	-2%	i
O=C(/C=C/c1ccco1)N(Cc1ccc(F)cc1)C1CCS(=O)(=O)C1 (stereo unspecified)	i	-12	6%	-1%	i
CO/N=C1\CN(c2nc3c(cc2F)c(=O)c(C(=O)O)cn3C2CC2)CC1CN (stereo unspecified)	x	x	14%	-5%	x
NC(=S)Nc1nc2ccccc2s1	u	0	0%	u	8.2µM*
Cc1ccc(S(=O)(=O)Nc2ccc(N3CCN(C)CC3)nc2)cc1	i	-65*	u	37%	i
CC1=C(C(=O)Nc2ccc(CC(=O)NCc3ccccc3C)cc2)SCCO1	u	5	u	-1%	i
Cc1ccc(NC(=O)Cn2c(=O)n(CCc3ccccc3)c(=O)c3c4c(sc32)CCCC4)cc1C	i	x	x	x	i
CCc1cc(/C=C/c2ccnc3ccccc23)ccc1N(C)C	6.5µM*	x	x	x	u
COc1ccc(COc2cc(-c3cccc(OC)c3)nc3ccc(NC(=O)c4ccc(OC)cc4)cc23)cc1	4.1µM*	80	2.3µM*	4.1µM*	i
